Here are results for 13 molecules from ChEMBL document CHEMBL3988442, “University of Dundee, Small-Polar-MMV Screening Library” (2021).

Molecules are shown by their SMILES.

The target in assay [1] is T1, Aspartate--tRNA(Asp/Asn) ligase (Mycobacterium tuberculosis (strain ATCC 25618 / H37Rv)) (UniProt P9WFW3). Further: in the data most compounds retested in dose-response had high values.
T1 sequence (whole entry): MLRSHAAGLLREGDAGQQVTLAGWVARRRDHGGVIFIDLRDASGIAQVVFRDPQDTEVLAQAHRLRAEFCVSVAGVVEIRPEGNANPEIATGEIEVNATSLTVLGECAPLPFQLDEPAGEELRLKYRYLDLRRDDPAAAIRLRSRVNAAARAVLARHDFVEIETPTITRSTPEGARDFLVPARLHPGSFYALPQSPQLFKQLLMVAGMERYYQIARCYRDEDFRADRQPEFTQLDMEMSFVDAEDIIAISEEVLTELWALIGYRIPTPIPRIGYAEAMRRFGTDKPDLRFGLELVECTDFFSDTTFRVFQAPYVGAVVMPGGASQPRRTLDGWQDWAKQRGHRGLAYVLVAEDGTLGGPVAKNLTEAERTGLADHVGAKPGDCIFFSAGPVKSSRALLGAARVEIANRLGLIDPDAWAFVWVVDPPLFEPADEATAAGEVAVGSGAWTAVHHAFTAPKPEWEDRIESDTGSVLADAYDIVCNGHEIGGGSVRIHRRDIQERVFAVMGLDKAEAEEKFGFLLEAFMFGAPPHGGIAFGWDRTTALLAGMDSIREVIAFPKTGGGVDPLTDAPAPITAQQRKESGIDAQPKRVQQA
The assay is described as follows: Assay for Asp RNA synthetase-1 from Mycobacterium tuberculosis. Particulars: 30 µM. It counts as functional. Further details: scale not given: direction of the effect not stated beside the values.

The target in assay [2] is Shiga toxin 2 (Escherichia coli O157:H7) (UniProt P09385+P09386). The assay is described as follows: E. coli 0.157:H7 Shiga Toxin SOP - stx2 screening assay. Type of assay: functional. Further details: scale not given: direction of the effect not stated beside the values. To be noted: 30 µM.

Consider `CCCn1nc(C)c(CNC(=O)C2COc3c(cccc3OC)C2)c1C` (stereo unspecified), for which the Percent Effect in assay [1] is 0.114%; in assay [2], -6.29%.
As for `CN(Cc1cnn(C)c1)C(=O)NC1CCN(c2ncccn2)CC1`, the Percent Effect in assay [1] was -1.27%; in assay [2], 10.9%.
As to `Cc1cnn(CC2CN(CCc3ccncc3)CCO2)c1` (stereo unspecified), the Percent Effect in assay [1] is 8.62%; in assay [2], -2.69%.
Take `OC(CN1CCN(Cc2nnc(C3CC3)o2)CC1)c1ccccc1` (stereo unspecified): the Percent Effect is -1.28% in assay [1] and 6.16% in assay [2].
With `Cc1ccc(-n2nnc(C(=O)NS(C)(=O)=O)c2C2CC2)cc1`, the Percent Effect in assay [1] was 0.379%; in assay [2] it was -7.97%.
As to `Cc1csc2c(=O)n3c(nc12)CCN(C(=O)c1cccnc1)CC3`, the Percent Effect in assay [1] is -0.521%; in assay [2], 6.12%.
The like results for `COc1ccc(C)cc1CSCCn1nc2ccccn2c1=O` were, in that order, -3.83% and 6.71%.
As to `CC(=O)NCC(=O)N1Cc2nccn2CC(CN2CCCC2)C1` (stereo unspecified), the Percent Effect in assay [1] was -4.29%; in assay [2], 2.69%.
As for `CC(C)c1n[nH]c(C2CN(C(=O)c3csnn3)CCO2)n1` (stereo unspecified), the Percent Effect is -5.03% in assay [1] and -13.5% in assay [2].
The like results for `CC(c1cccc(S(N)(=O)=O)c1)N(C)CCc1ccccc1` (stereo unspecified) were, in that order, 5.72% and -26.2%.
For the molecule `COCc1c(C(=O)NC2CCCC2)nnn1-c1ccc(C)cc1`, the figures for the Percent Effect in assay [1] and in assay [2] were -4.96% and 10.2%, respectively.
For the molecule `COc1cccc(CNC(=O)C(c2cccc(F)c2)N2CCOCC2)c1` (stereo unspecified), the Percent Effect is 1.86% in assay [1] and -6.55% in assay [2].
With `Cc1cccc(CN2CCN(Cc3ccccc3)CC(O)C2)n1` (stereo unspecified), the Percent Effect in assay [1] was 2.13%; in assay [2], 13.4%.
